Source: paper PMC11062922 (Nature Chemical Biology, 2023)
Where two headings read alike, the source gives them in different places.

Tests used:
Set-up in all cases: species or system human, MV4-11 + K-562 + COLO205 + SK-N-BE2 + OVCAR-8
[1] = tested on: ATR; settings: read-out: apparent Kd; compound concentrations: 100 nM and 1000 nM (sheet 'Samples'), CATDS: 1.78741670317108E-2; n = 1
[2] = tested on: T1, DJA1; settings: read-out: apparent Kd; compound concentrations: 100 nM and 1000 nM (sheet 'Samples'), CATDS: 1.9156343081097999E-2; n = 1
T1 construct: gene DNAJA1

[3] = tested on: FRK; settings: read-out: apparent Kd; compound concentrations: 100 nM and 1000 nM (sheet 'Samples'), CATDS: 1.6945625051929199E-2; n = 1
[4] = tested on: IRAK4; settings: read-out: apparent Kd, compound concentrations: 100 nM and 1000 nM (sheet 'Samples'), n = 1
[5] = tested on: MAP2K1; settings: read-out: apparent Kd, compound concentrations: 100 nM and 1000 nM (sheet 'Samples'), n = 1
[6] = tested on: NLK; settings: read-out: apparent Kd, n = 1
[7] = tested on: STK26; settings: read-out: apparent Kd, compound concentrations: 100 nM and 1000 nM (sheet 'Samples'), n = 1
[8] = tested on: CDK6; settings: read-out: apparent Kd, compound concentrations: 100 nM and 1000 nM (sheet 'Samples'), n = 1
[9] = tested on: CDC7; settings: read-out: apparent Kd, n = 1
[10] = tested on: NQO2; settings: read-out: apparent Kd, n = 1
[11] = tested on: ULK3; settings: read-out: apparent Kd, n = 1
[12] = tested on: ACAD11; settings: read-out: apparent Kd, n = 1
[13] = tested on: JAK2; settings: read-out: apparent Kd, n = 1
[14] = tested on: MAPKAPK2; settings: read-out: apparent Kd; compound concentrations:100 nM and 1000 nM (sheet 'Samples'); n = 1
[15] = tested on: CDK5; settings: read-out: apparent Kd; compound concentrations: 100 nM and 1000 nM (sheet 'Samples'), CATDS: 1.15516504850929E-2; n = 1
[16] = tested on: MAP4K1; settings: read-out: apparent Kd; compound concentrations: 100 nM and 1000 nM (sheet 'Samples'), CATDS: 1.18408436386705E-2; n = 1
[17] = compound concentrations:100 nM and 1000 nM (sheet 'Samples')

## CCn1c(-c2cccnc2O)nc2cnccc21 [SB-736715]
[1]
  potency estimated from few doses: 919 nM
[2]
  potency estimated from few doses: 812 nM
[3]
  potency estimated from few doses: 1010 nM
[4]; CATDS: 1.2053772539955101E-2
  potency estimated from few doses: 2160 nM
[5]; CATDS: 1.2472945477492101E-2
  potency estimated from few doses: 1980 nM
[6]; compound concentrations: 100 nM and 1000 nM (sheet 'Samples'), CATDS: 1.3463251782528499E-2
  potency estimated from few doses: 1640 nM
[7]; CATDS: 1.4283028006721699E-2
  potency estimated from few doses: 1440 nM

## COc1ccc(-c2cc3c(N)ncnc3o2)cc1 [GW642138X]
[8]; CATDS: 0.103985986158265
  potency estimated from few doses: 1700 nM
[4]; CATDS: 9.7145824911744297E-2
  potency estimated from few doses: 1950 nM
[7]; CATDS: 0.100922192371782
  potency estimated from few doses: 1800 nM

## CC(C)Oc1ccc2c(-c3ccnc(Nc4ccc(N5CCN(C)CC5)cc4)n3)cnn2n1 [GW696155X]
[9]; [17]
  potency estimated from few doses: 1440 nM
[10]; [17]
  potency estimated from few doses: 1060 nM
[11]; [17]
  potency estimated from few doses: 290 nM

## CS(=O)(=O)CCn1c(=O)c(Oc2ccc(F)cc2F)cc2cnc(NC3CCOCC3)nc21 [RO5027956-000]
[12]; [17]
  potency estimated from few doses: 1690 nM
[13]; [17]
  potency estimated from few doses: 65.6 nM
[14]
  potency estimated from few doses: 15.9 nM
[6]; [17]
  potency estimated from few doses: 55.9 nM

## COC(=O)c1cccc(NC(=O)NC2CCN(c3ccnc(Nc4cc(OC)c(OC)c(OC)c4)n3)C2)c1 (stereo not drawn) [GSK1379767A]
[5]; CATDS: 9.4958067467462701E-2
  potency estimated from few doses: 2010 nM

## O=C(O)C(F)(F)F.O=c1[nH]ccc2nc(N[C@@H]3CCNC3)nc(Nc3ccc4c(c3)S(=O)(=O)CC4)c12 [GSK2181306A]
[12]; compound concentrations: 100 nM and 1000 nM (sheet 'Samples'), CATDS: 2.2275059319964801E-2
  potency estimated from few doses: 145 nM
[9]; compound concentrations: 100 nM and 1000 nM (sheet 'Samples'), CATDS: 3.8653220202105501E-2
  potency estimated from few doses: 57.1 nM
[15]
  potency estimated from few doses: 571 nM
[13]; compound concentrations: 100 nM and 1000 nM (sheet 'Samples'), CATDS: 1.0295673104193499E-2
  potency estimated from few doses: 781 nM
[5]; CATDS: 9.6647970877986305E-3
  potency estimated from few doses: 947 nM
[16]
  potency estimated from few doses: 536 nM
[11]; compound concentrations: 100 nM and 1000 nM (sheet 'Samples'), CATDS: 1.2312862576378401E-2
  potency estimated from few doses: 487 nM

## CCN(CC)Cc1ccc(Nc2nccc(-c3cnn4ncccc34)n2)cc1 [GW780056X]
[8]; CATDS: 6.8164228175802102E-2
  potency estimated from few doses: 83.2 nM
[10]; compound concentrations: 100 nM and 1000 nM (sheet 'Samples'), CATDS: 3.67642918881117E-2
  potency estimated from few doses: 274 nM
